The supplement of paper PMC6279402
± gives the standard deviation of the averaged measurements.

System: A549
Assay: relative viability (normalised to negative control = 1, bortezomib = 0) (fraction); higher = less cytotoxic
Conditions: inflammatory serum-free RHB-A with cytokines + LPS, 5 d + 24 h CellTiter-Blue
Method: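 A549 KRAS-mutant NSCLC cells, pre-treated 5 µM GSK126 or vehicle (DMSO), were seeded at 250 cells/well in 384-well plates in serum-free RHB-A medium with inflammatory cytokines/LPS and treated with Selleck kinase inhibitor and NCI oncology compounds at 30 or 300 nM in triplicate, refreshed at 48 h. Viability was read by CellTiter-Blue after 5 d plus 24 h and normalised per plate with cellHTS2 (mean of bortezomib positive control = 0, mean of negative control = 1).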

[1] = compound 30 nM, GSK126 pretreatment: 5 uM GSK126
[2] = compound 30 nM, GSK126 pretreatment: none (vehicle)
[3] = compound 300 nM, GSK126 pretreatment: 5 uM GSK126
[4] = compound 300 nM, GSK126 pretreatment: none (vehicle)

Which relative viability [1] does the source give for `Cc1[nH]c(/C=C2\C(=O)Nc3ccccc32)c(C)c1CCC(=O)O` here?
Its relative viability is 0.78 ± 0.0017.

What about the relative viability [2] of the same compound?
The relative viability was 0.775 ± 0.032.

What about the relative viability [3] of the same compound?
The relative viability was 0.786 ± 0.08.

And the relative viability [4]?
The relative viability was 0.772 ± 0.029.

What does the source list for `Nc1ncn([C@H]2C[C@H](O)[C@@H](CO)O2)c(=O)n1` [5-Aza-2'-deoxycytidine; Decitabine]?
relative viability [1]: 0.841 ± 0.15; relative viability [2]: 0.715 ± 0.17; relative viability [3]: 0.86 ± 0.18; relative viability [4]: 0.836 ± 0.13

With `O=C(CCBr)N1CCN(C(=O)CCBr)CC1` [Pipobroman] as the compound, how does the relative viability [1] read?
The relative viability was 0.735 ± 0.045.

What about the relative viability [2] of the same compound?
The relative viability was 0.705 ± 0.026.

And the relative viability [3]?
Its relative viability is 0.725 ± 0.096.

And the relative viability [4]?
Its relative viability is 0.822 ± 0.12.

Which relative viability [1] does the source give for `CO[C@H]1C[C@@H]2CC[C@@H](C)[C@@](O)(O2)C(=O)C(=O)N2CCCC[C@H]2C(=O)O[C@H]([C@H](C)C[C@@H]2CC[C@@H](OC(=O)C(C)(CO)CO)[C@H](OC)C2)CC(=O)[C@H](C)/C=C(\C)[C@@H](O)[C@@H](OC)C(=O)[C@H](C)C[C@H](C)/C=C/C=C/C=C/1C` [CCI-779; Temsirolimus] here?
The relative viability was 0.532 ± 0.038.

And the relative viability [2]?
Its relative viability is 0.541 ± 0.034.

And the relative viability [3]?
The relative viability was 0.46 ± 0.069.

What about the relative viability [4] of the same compound?
The relative viability was 0.531 ± 0.028.

With `O=C(NOCC1CC1)c1ccc(F)c(F)c1Nc1ccc(I)cc1Cl` as the compound, how does the relative viability [1] read?
Its relative viability is 0.441 ± 0.038.

What about the relative viability [2] of the same compound?
Its relative viability is 0.55 ± 0.088.

And the relative viability [3]?
Its relative viability is 0.256 ± 0.014.

What about the relative viability [4] of the same compound?
The relative viability was 0.312 ± 0.033.

With `Cc1cc(Nc2cc(N3CCN(C)CC3)nc(/C=C/c3ccccc3)n2)n[nH]1` as the compound, how does the relative viability [1] read?
The relative viability was 0.897 ± 0.13.

And the relative viability [2]?
Its relative viability is 0.929 ± 0.11.

What about the relative viability [3] of the same compound?
The relative viability was 0.827 ± 0.17.

And the relative viability [4]?
Its relative viability is 0.769 ± 0.04.

Which relative viability [1] does the source give for `CC[C@H](CO)Nc1nc(NCc2ccccc2)c2ncn(C(C)C)c2n1` [ROSCOVITINE; Roscovitine(CYC202); Roscovitine] here?
The relative viability was 0.929 ± 0.16.

What about the relative viability [2] of the same compound?
The relative viability was 0.873 ± 0.12.

What about the relative viability [3] of the same compound?
Its relative viability is 0.963 ± 0.063.

And the relative viability [4]?
Its relative viability is 0.902 ± 0.088.

`Cc1nc(NC(=O)N2CCC[C@H]2C(N)=O)sc1-c1csc(C(C)(C)C)n1` was tested. Which relative viability [1] did it give?
Its relative viability is 0.809 ± 0.045.

And the relative viability [2]?
The relative viability was 0.869 ± 0.085.

What about the relative viability [3] of the same compound?
Its relative viability is 0.704 ± 0.044.

And the relative viability [4]?
The relative viability was 0.784 ± 0.059.

For `S=P(N1CC1)(N1CC1)N1CC1` [Thiotepa], which relative viability [1] is on record?
The relative viability was 1.01 ± 0.054.

And the relative viability [2]?
The relative viability was 0.949 ± 0.017.

And the relative viability [3]?
The relative viability was 0.919 ± 0.064.

And the relative viability [4]?
The relative viability was 0.935 ± 0.032.

How did the relative viability [1] turn out when `COc1cc(Nc2ncc(F)c(Nc3ccc4c(n3)NC(=O)C(C)(C)O4)n2)cc(OC)c1OC` [R406(free base); R406] was run?
The relative viability was 0.92 ± 0.13.

What about the relative viability [2] of the same compound?
Its relative viability is 0.896 ± 0.067.

And the relative viability [3]?
The relative viability was 1.23 ± 0.096.

What about the relative viability [4] of the same compound?
The relative viability was 1.22 ± 0.087.
